HPGD inh = blocks human HPGD enzyme activity | P15428 | purified HPGD, NADH fluorescence kinetic, PGE2 substrate | Potency, µM, without a hit: at the highest dose activity change, negative = inhibition, hits mostly inhibitors | 150,000 compounds, 4.3% hits | AID 894; further: potency means the concentration at half of the fitted maximal effect
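20 nM HPGD preincubated 15 min at room temperature with compound in 50 mM Tris-HCl pH 8, 0.01% Tween 20. Started with 1 mM NAD+ and 30 uM prostaglandin E2; NADH fluorescence (360/450 nm) read 5 times over 30-s intervals, last minus first.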
ALDH1A1 block = blocks purified human ALDH1A1 activity; P00352; Purified ALDH1A1, NADH fluorescence, propionaldehyde substrate; Potency, µM (series often up to 75.3 µM), for inactives: at the top dose activity, negative = inhibition, most hits filed as inhibitors; 220,000 compounds, 7.3% hits;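 further: potency means the concentration at half of the fitted maximal effect; plate controls were no enzyme wells and a reference inhibitor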
Target sequence (P00352 whole entry, looked up): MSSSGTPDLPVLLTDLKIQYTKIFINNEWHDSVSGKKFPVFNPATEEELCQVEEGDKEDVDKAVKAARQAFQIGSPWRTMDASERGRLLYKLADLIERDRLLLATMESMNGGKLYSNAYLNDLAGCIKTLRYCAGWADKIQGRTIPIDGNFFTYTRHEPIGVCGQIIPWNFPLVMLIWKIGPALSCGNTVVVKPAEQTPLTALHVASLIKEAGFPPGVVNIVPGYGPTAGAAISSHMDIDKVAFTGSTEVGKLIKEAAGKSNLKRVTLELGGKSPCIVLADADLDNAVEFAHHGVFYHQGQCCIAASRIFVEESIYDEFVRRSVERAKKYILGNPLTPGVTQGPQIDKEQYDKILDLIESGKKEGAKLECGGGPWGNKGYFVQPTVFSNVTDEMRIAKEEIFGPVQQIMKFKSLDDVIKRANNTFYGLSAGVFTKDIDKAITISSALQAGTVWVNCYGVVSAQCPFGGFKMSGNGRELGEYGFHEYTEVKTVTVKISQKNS
PNC assembly inh = blocks assembly of the perinucleolar compartment. PC3M PTB-GFP, PNC prevalence imaging, 16 h; hits give low values. activity change (PNC), negative = inhibition, % at 10 µM. 140,000 compounds, 3.1% hits. AID 2417;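 active means readout at or below -70, meaning at least 70% loss of cells showing the perinucleolar compartment, a nuclear body marking cancer cells; inconclusive means readout between -30 and a set limit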;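 further: plate controls were DMSO wells for no effect and camptothecin positive control wells for full effect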
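Read-out is percentage of cells bearing a perinucleolar compartment, from automated 20x imaging of fixed, Hoechst-stained PC3M PTB-GFP cells. Cells were seeded 4 h, then exposed 16 h to compound (23 nl of library stock) in duplicate plates.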
IMPase Li cell = IMPase inhibition in cells with lithium potentiation | 210,000 compounds, 0.35% hits | CHO-M1 cells, IP1 TR-FRET (IP-One), carbachol + lithium | Potency, µM (titrated, usually from 59.4 µM), inactives show top-dose activity, negative = IMPase inhibition, usual class: inhibitors | AID 1457; active means well fitted inhibition curve with a large enough effect; inconclusive means small, poorly fitted or top-dose-only effect; inactive means no such curve, though single readings can be large or run the other way;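 further: IP1 builds up when IMPase is blocked and the TR-FRET signal falls; potency means the concentration at half of the fitted maximal effect; plate controls were basal vehicle for no effect and high inhibitor control for full effect; nearly all actives have a fitted effect of over 50% in size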
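CHO cells stably expressing M1 receptor (2000/well, cultured 16–30 h) treated 30 min at 37C with compound plus low lithium. Cytosolic IP1 by TR-FRET (665/620 ratio and 620 channel) after 10 min lysis; AC50 by Hill fit.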
IMPase cell inh = cell-permeable inhibitors of inositol monophosphatase (IMPase). P97697. CHO-M1 cells, IP1 accumulation, HTRF TR-FRET ratio. inhibition (IP1 accumulation), % at 46.1 µM. 120,000 tested, under 10 active. AID 901; active means well fitted curve in the direction sought with a large enough effect in the signal ratio, not every such curve was filed as active; inconclusive means small, poorly fitted or top-dose-only effect, or a change in a side signal; inactive means no such curve, though single readings can be large or run the other way; the % refers to the signal ratio;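 further: cells stimulated with carbachol in lithium chloride buffer; plate controls were DMSO basal wells for no effect and reference inhibitor wells for full effect; higher means more IMPase inhibition seen as more IP1 and lower FRET ratio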
Target sequence (P97697 whole entry, looked up): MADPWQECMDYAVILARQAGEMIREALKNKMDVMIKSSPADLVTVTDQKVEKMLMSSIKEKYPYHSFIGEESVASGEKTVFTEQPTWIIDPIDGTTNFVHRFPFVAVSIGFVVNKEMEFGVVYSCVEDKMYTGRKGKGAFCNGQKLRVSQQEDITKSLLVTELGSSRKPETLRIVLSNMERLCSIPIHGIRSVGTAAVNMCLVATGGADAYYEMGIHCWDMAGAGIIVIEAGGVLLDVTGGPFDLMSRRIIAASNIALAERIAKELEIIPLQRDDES
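In this qHTS, compounds (final up to 46 uM) act on CHO-M1 cells that are then activated through the M1 receptor with carbachol, in pH 7.4 buffer containing 50 mM LiCl, for 30 min. IP1 accumulation is quantified by the IP-One immunoassay.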
The depositor's hits bear a star; ? = inconclusive; · = not tested or not shown; [ ] = another dose, or the depositor's remark. Most compounds without a hit are left out; they make up all but 11% or so of the library. Unless noted, the call rests on the fitted dose curve; in most records, active means well fitted inhibition curve with a large enough effect (not every such curve was filed as active); inconclusive means small, poorly fitted or top-dose-only effect, or another doubt; inactive means no such curve, though single readings can be large or run the other way. Unless noted, on the % scale 0 is the no-effect control and ±100 the full control effect.

SMILES	HPGD inh	ALDH1A1 block	PNC assembly inh	IMPase Li cell	IMPase cell inh
CCOC(=O)c1cc2c(nc1NC(=S)Nc1ccccc1)CC(C)(C)OC2	-3.6%	14.1µM*	-81.9*	4.1%	-5.6
COc1ccccc1NS(=O)(=O)c1cccc(C(=O)NN=C2CCCC2)c1	·	12.6µM*	·	1.6%	·
O=C(Nc1ccc(NC(=O)c2ccco2)cc1)c1cnccn1	-21.3%	25.1µM*	33.5	1.6%[38.3 µM]	-2.2
COC(=O)c1ccc(N=NNc2ccccc2)cc1	25.1µM*	?	-21.0	7.5%	·
COc1cccc2[nH]c3c(=O)n(CCN(C)C)cnc3c12	?	?	-87.2*	-0.9%[38.3 µM]	-21.0
O=C(Nc1ccc2c(c1)OCCO2)C1CCCN(S(=O)(=O)c2cccnc2)C1 (configuration not stated)	-6.2%	-13.7%	?	6.4%[38.3 µM]	-4.1
O=c1cc(-c2ccccc2)n(S(=O)(=O)c2ccccc2)o1	-18.0%	25.1µM*	4.0	20.6%[38.3 µM]	-5.5
CO[C@H]1COC(=O)C/C=C\[C@@H](C)[C@H](OC)COC(=O)[C@H]2CCCN2C(=O)C/C=C\[C@@H]1C	·	0.6%[13.5 µM]	·	·	·
CC(C)NC(=O)N1CC[C@@]2(CCCN(C(=O)Oc3ccccc3)C2)C1	-1.4%	30.2%	·	4.1%	·
CCOC(=O)Nc1cccc(C(=O)O)c1	0.9%	5.9%	-104.1*	-0.2%	-0.3
COc1ccc(-c2nc3c(c4c2C[C@H](c2ccccc2)OC4)CN(C(=O)C2CCCCC2)CC3)c(C)c1	-7.6%	?	·	1.1%	·
Cc1c(-n2c(SCC(=O)N(C)C3CCS(=O)(=O)C3)nc3ccccc3c2=O)c(=O)n(-c2ccccc2)n1C (configuration not stated)	·	25.1µM*	·	-15.7%	·
COc1cccc(-n2nnnc2SCC(=O)Nc2cccc(NC(C)=O)c2)c1	-21.1%	7.08µM*	-14.5	13.7%[38.3 µM]	8.8
CCCC(=O)Nc1nc(C)c(-c2csc(Nc3ccccc3C)n2)s1	31.6µM*	10µM*	67.8	4.9%[38.3 µM]	-1.9
CCc1ccc2c(c1)c1nnc(NN)nc1n2CC	?	2.82µM*	-15.2	11.8%	7.8
CCOC(=O)CC(=O)CSc1nc(C)cc(-c2cccnc2)c1C#N	-5.6%	-15.5%	23.3	-3.8%[38.3 µM]	9.0
CNc1ncnc2c1ncn2[C@H]1C[C@H](O)[C@@H](CO)O1	·	8.4%	·	3.3%	·
O=S(=O)(NC1=NCCCCC1)c1ccc2ccccc2c1	-14.9%	0.5%	3.6	1.3%	·
Cc1ccc(-c2nn3c(-c4ccccc4)nnc3c3ccccc23)cc1	·	·	·	·	28.0
Nc1nc(=S)c2[nH]cnc2[nH]1	35.5µM*	?	·	-9.1%	·
CCCN(CCC)S(=O)(=O)c1ccc(C(=O)N2CCOCC2)cc1	-0.8%	4.1%	-11.7	29.8%[38.3 µM]	1.9
CCn1c(SCC(=O)Nc2sc3c(c2C(N)=O)CCC(C)C3)nnc1-c1ccco1 (configuration not stated)	?	22.4µM*	54.4	-11.5%[38.3 µM]	-1.2
CCC1C2CN(C(C)=O)CC=C2C(C#N)=C(N)C1(C#N)C#N (configuration not stated)	-7.3%	?	-21.2	-2.8%[38.3 µM]	5.3
CCN(CC)S(=O)(=O)c1cccc(C(=O)c2c(C)cc3ccccn23)c1	-17.7%	-15.6%	-93.9*	13.8%	·
COc1ccc([N+](=O)[O-])cc1NC(=O)Cc1ccccc1Cl	-8.8%	-7.8%	?	2.2%	·
SMILES	HPGD inh	ALDH1A1 block	PNC assembly inh	IMPase Li cell	IMPase cell inh
N/C(=N\OC(=O)c1cccs1)c1ccccc1	31.6µM*	2.7%	-4.6	-6.4%	·
Cc1ccccc1OCC(=O)O/N=C(\N)Cc1cccs1	-15.2%	7.08µM*	69.8	22.3%[38.3 µM]	5.2
CCCc1ccc(C#N)c(SC2CC(=O)N(c3ccc(OC)cc3)C2=O)n1 (configuration not stated)	·	?	·	13.3%	·
CCCn1c(-c2ccc(F)cc2)nc2c(NCCN(C(C)C)C(C)C)nc(C)nc21	-28.5%	?	·	14.0%	·
Cc1nn(C)c(C(=O)NN)c1Cl	·	-15.1%	·	1.3%	·
O=C1C=C(Nc2ccc(O)cc2)CC(c2ccco2)C1 (configuration not stated)	22.4µM*	?	1.8	17.3%	-20.7
CCOC(=O)N1CCC(NC(=O)C2CCCN(S(=O)(=O)c3ccc4c(c3)oc(=O)n4C)C2)CC1 (configuration not stated)	-2.8%	0.8%	-89.9*	16.5%[38.3 µM]	0.8
Oc1ccc(Br)cc1-c1cc(-c2ccccc2F)[nH]n1	4.47µM*	2.1%	18.1	39.5%[38.3 µM]	?
O=C1CCCC/C1=C/Nc1ccc(S(=O)(=O)Nc2ncccn2)cc1	-27.4%	22.4µM*	?	-0.5%[38.3 µM]	-3.2
Cc1cc(C2N=C(N)Nc3nc4ccccc4n32)c(C)n1-c1ccccc1Cl (configuration not stated)	-11.8%	1.12µM*	-99.1*	-0.4%[38.3 µM]	13.6
NC(N)=N/N=C(/c1ccccc1)c1ccc(O)cc1O	-3.9%	-2.4%[13.5 µM]	·	2.3%	·
N#Cc1cc2c([nH]c1=S)CCCCCC2	7.94µM*	10µM*	-10.1	-14.7%[38.3 µM]	-3.1
COc1ccccc1CN1CC2(CCN(C(=O)c3ccncc3)CC2)C1	-9.9%	-5.0%	·	28.6%	·
CC(=O)NC(Cc1c[nH]c2ccccc12)C(=O)OCC(=O)Nc1ccc2c(c1)OCO2 (configuration not stated)	-6.3%	5.01µM*	-7.3	-11.2%[38.3 µM]	4.8
CCN(CC)S(=O)(=O)c1ccc(-c2csc(C)n2)s1	·	-12.8%	·	·	·
COc1ccc(Cl)cc1NC(=O)CCc1ccccc1	-21.3%	-13.9%	-16.7	14.0%[38.3 µM]	4.2
CCn1c(SCC(=O)NCc2ccco2)nc2ccccc2c1=O	·	-7.1%	·	4.0%	·
COC(=O)c1ccc(CN2CCN(Cc3ccc(C(=O)OC)o3)CC2)o1	-8.7%	22.4µM*	40.0	-2.0%[38.3 µM]	8.5
CCOc1cc(/C=C2/NC(=O)N(Cc3ccccc3F)C2=O)ccc1O	-10.7%	8.91µM*	-9.5	11.6%	-2.2
COC(=O)C/C=C1\c2ccc3c(c2[C@@H](OC)[C@@H]1C)OCO3	-7.0%	-3.8%	·	10.4%	·
CCc1cc2c(N3CCCCC3)ncnc2s1	-26.7%	20µM*	34.2	23.0%[38.3 µM]	1.4
O=C(CCc1c[nH]c2ccccc12)N1CCN(c2ccc(O)cc2)CC1	·	8.91µM*	·	26.3%	·
COC(=O)Nc1ccc(S(=O)(=O)Nc2ccc(C)cc2)cc1	-3.9%	1.6%	2.0	16.9%[38.3 µM]	-7.2
S=C(Nc1cccc(Cl)c1Cl)Nn1cnnc1	25.1µM*	2.82µM*	18.1	-1.6%	0.0
CCOc1ccc(-c2csc(/C(C#N)=C/c3ccc(Br)cc3)n2)cc1	·	·	·	·	-8.8
O=C(COc1ccccc1)NCC(=O)N/N=C/c1cccs1	-18.2%	22.4µM*	-7.3	?	-26.3
COc1ccc(Cl)cc1NC(=S)NNC(=O)c1cccs1	·	10µM*	·	-0.6%	·
O=C(NCC1CCCO1)/C(=C/c1cn(-c2ccccc2)nc1-c1cccnc1)NC(=O)c1ccccc1 (configuration not stated)	·	0.562µM*	·	-12.0%	·
Cc1ccc(-c2csc(/C(C#N)=C/c3ccccc3Cl)n2)cc1	·	·	·	·	-6.4
